Some test systems named below: TNNI3K; TRKB; TRPM6; TSSK1B; TSSK3; TTK; TXK.
Holding throughout (details): concentration: 1 μM, replicates: in singlicate; n = 1
In a further assay the test system is T1, TRKA.
T1 construct: gene NTRK1

For a further assay, the system named is T2, TRKC.
T2 construct: gene NTRK3

The subject of assay [1] is TYK2(JH1domain-catalytic).

Structures are written as SMILES.
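Also: KINOMEscan kinase panel screen.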

For `CC(C)c1nc(-c2cccc(NS(=O)(=O)c3c(F)cccc3F)c2F)c(-c2ccnc(Nc3ccc(N4CCOCC4)nc3)n2)s1` [GSK2008607], the “%Inh” value with TNNI3K amounted to 92.7%; in the assay on TRKA, 87%; in the assay with TRKB, 0%; with TRKC, 51%; in the assay on TRPM6 it was 57%; in the assay with TSSK1B it was 0%. Besides, the “%Inh” value is 34% with TSSK3, 82% in the assay on TTK, 95.2% in the assay with TXK and 94.9% in assay [1].

As to `COc1cc(Nc2nccc(N3CCC(NC(=O)c4cc5ccccc5s4)C3)n2)cc(OC)c1OC` (stereo not shown) [GSK1379760], the “%Inh” value was 0% in the assay with TNNI3K; 21% with TRKA; 0% in the assay with TRKB; 35% with TRKC; 17% with TRPM6; 0% in the assay on TSSK1B. The “%Inh” value in the assay on TSSK3 was determined as 26%; with TTK, 0%; in the assay with TXK, 0%; in [1], 28%.

Turning to `Cc1ccc(C(=O)N2CC[C@@H](O)C2)cc1-n1c(C)cc(OCc2ccc(F)cc2F)c(Br)c1=O`, the “%Inh” value with TNNI3K, with TRKA, in the assay with TRKB, with TRKC, with TRPM6 and in the assay with TSSK1B was 0% in each case. Besides, the “%Inh” value amounted to 0% in the assay with TSSK3, 3% with TTK, 0% in the assay with TXK and 0% in assay [1].

With `COCCOCCOc1cc2ncc3c4ccc(C#N)cc4[nH]c3c2cc1OC`, the “%Inh” value with TNNI3K is on record as 9%; with TRKA it was 98%; with TRKB it was 90%; with TRKC, 78%; with TRPM6, 0%; in the assay on TSSK1B, 0%. The “%Inh” value with TSSK3 is reported as 0%; in the assay with TTK it was 26%; in the assay with TXK, 4%; in assay [1], 0%.

Consider `O=C(Nc1ccccc1F)NC1CCN(c2ccnc(Nc3ccc(F)cc3)n2)CC1` [GSK1379800], for which the “%Inh” value in the assay on TNNI3K was 0%; in the assay with TRKA it was 0%; in the assay with TRKB, 0%; in the assay with TRKC, 6%; in the assay on TRPM6, 0%; with TSSK1B, 1%. The “%Inh” value is 22% in the assay on TSSK3, 0% in the assay on TTK, 46% in the assay with TXK and 28% in assay [1].

For `c1ccc(-c2n[nH]cc2Nc2ccnc3ccccc23)nc1` [GW694077], the “%Inh” value with TNNI3K worked out at 0%; in the assay with TRKA, 74%; with TRKB, 26%; in the assay on TRKC, 21%; with TRPM6 it was 15%; with TSSK1B it was 12%. For the same compound, the “%Inh” value with TSSK3 was determined as 28%; in the assay with TTK, 64%; in the assay with TXK it was 0%; in [1], 92%.

For the compound `COc1cc(Nc2nccc(-c3c(-c4cccc(NC(=O)c5c(F)cccc5F)c4)nn4ccccc34)n2)cc(OC)c1OC` [GSK323521], the “%Inh” value in the assay on TNNI3K is recorded as 3%; in the assay with TRKA, 78%; in the assay on TRKB it was 35%; in the assay on TRKC it was 40%; with TRPM6, 16%; in the assay with TSSK1B, 0%. Moreover, the “%Inh” value with TSSK3 was 20%; with TTK it was 10%; in the assay on TXK, 0%; in [1], 0%.

As to `Cc1cccc(Nc2nc(N[C@H]3CCNC3)ncc2C(N)=O)c1.Cl` [GSK2197149], the “%Inh” value is 0% in the assay with TNNI3K; 93.3% in the assay on TRKA; 0% in the assay with TRKB; 18% in the assay on TRKC; 34% in the assay with TRPM6; 13% in the assay on TSSK1B. For the same compound, the “%Inh” value in the assay on TSSK3 came to 29%; in the assay on TTK, 29%; with TXK, 15%; in assay [1] it was 46%.

For `COc1cccc(C(=O)Nc2cccc(Oc3ccc4nc(NC(=O)C5CC5)cn4n3)c2)c1`, the “%Inh” value in the assay on TNNI3K amounted to 87%; in the assay on TRKA it was 0%; in the assay on TRKB, 0%; in the assay with TRKC, 0%; in the assay on TRPM6 it was 17%; in the assay on TSSK1B, 6%. Besides, the “%Inh” value in the assay with TSSK3 worked out at 0%; in the assay with TTK it was 13%; in the assay on TXK, 37%; in assay [1] it was 0%.

On to `CN(c1ccc(NC(=O)Nc2cc(C(F)(F)F)ccc2F)cc1)c1ccnc(Nc2ccc(S(N)(=O)=O)cc2)n1` [GW809893], for which the “%Inh” value is recorded as 93.3% with TNNI3K; 100% in the assay with TRKA; 97.6% in the assay on TRKB; 98.7% in the assay on TRKC; 31% in the assay with TRPM6; 5% with TSSK1B. Also, the “%Inh” value amounted to 9% with TSSK3, 22% in the assay on TTK, 26% in the assay on TXK and 44% in assay [1].

As for `O=c1[nH]cc(-c2ccc(N3CCOCC3)cc2)c2sc(-c3cn[nH]c3)cc12` [GSK2276055], the “%Inh” value turned out to be 0% in the assay with TNNI3K; 0% in the assay with TRKA; 0% in the assay on TRKB; 0% with TRKC; 0% in the assay with TRPM6; 18% in the assay on TSSK1B. The “%Inh” value is given as 13% in the assay on TSSK3, 22% in the assay with TTK, 76% in the assay with TXK and 23% in [1].

As for `O=C(Nc1cccc(-c2nn3ccccc3c2-c2ccnc(Nc3cccc(F)c3)n2)c1)c1c(F)ccc(F)c1Cl` [GSK357952], the “%Inh” value with TNNI3K worked out at 0%; in the assay with TRKA it was 11%; in the assay on TRKB, 0%; in the assay on TRKC it was 0%; in the assay with TRPM6, 32%; with TSSK1B, 0%. Further, the “%Inh” value in the assay on TSSK3 came to 6%; in the assay with TTK, 28%; in the assay with TXK it was 67%; in assay [1] it was 11%.

Consider `CC(=O)N1CCN(c2ccc(Nc3nccc(-c4sc(C(C)C)nc4-c4cccc(NS(=O)(=O)c5cccc(Cl)c5)c4)n3)cn2)CC1` [GSK1660437], for which the “%Inh” value in the assay on TNNI3K is 22%; in the assay on TRKA, 45%; with TRKB it was 0%; with TRKC it was 0%; in the assay with TRPM6 it was 41%; with TSSK1B it was 10%. Further, the “%Inh” value in the assay on TSSK3 is given as 4%; with TTK, 56%; in the assay with TXK, 20%; in assay [1], 29%.

As for `CCS(=O)(=O)c1ccc(OC)c(Nc2nccc(-c3c(-c4cccc(NC(=O)c5c(F)cccc5F)c4)nn4ncccc34)n2)c1` [GSK326180], the “%Inh” value is 15% in the assay on TNNI3K; 0% in the assay on TRKA; 5% in the assay on TRKB; 0% in the assay with TRKC; 55% in the assay with TRPM6; 23% in the assay with TSSK1B. Besides, the “%Inh” value was 12% with TSSK3, 0% with TTK, 15% with TXK and 0% in assay [1].

For the compound `COc1ccc(CNC(=O)NC2CCN(c3ccnc(Nc4ccc(F)cc4)n3)CC2)cc1` [GSK1379788], the “%Inh” value in the assay on TNNI3K was determined as 0%; in the assay with TRKA it was 0%; in the assay with TRKB, 0%; in the assay on TRKC it was 6%; in the assay with TRPM6, 0%; in the assay on TSSK1B, 1%. Besides, the “%Inh” value in the assay on TSSK3 was determined as 18%; in the assay on TTK, 0%; in the assay with TXK, 3%; in [1], 21%.

Consider `CSc1cccc2c(-c3ccncn3)c(-c3ccc(F)cc3)nn12` [GW514786], for which the “%Inh” value in the assay with TNNI3K is on record as 6%; in the assay with TRKA, 16%; with TRKB, 0%; in the assay on TRKC, 0%; in the assay on TRPM6, 17%; in the assay on TSSK1B, 0%. The “%Inh” value in the assay on TSSK3 was found to be 22%; in the assay with TTK it was 8%; in the assay on TXK, 0%; in assay [1] it was 0%.

Source of the values: PMC5540273 (PLoS ONE, 2017).
